# Source: paper PMC5540273 (PLoS ONE, 2017)
# Legend:
# Details in all cases: concentration: 1 μM, replicates: in singlicate; n = 1
# [1] = system: SRMS
# [2] = system: SRPK1
# [3] = system: SRPK2
# [4] = system: SRPK3
# [5] = system: STK16
# [6] = system: STK33
# [7] = system: STK35
# [8] = system: STK36
# [9] = system: STK39
# [10] = system: SYK
# [11] = system: SgK110
# [12] = system: T1, TAK1
# T1 construct: gene MAP3K7
# [13] = system: TAOK1
# [14] = system: TAOK2
# [15] = system: TAOK3
# [16] = system: TBK1
# [17] = system: TEC
# [18] = system: TESK1
# [19] = system: TGFBR1
# [20] = system: TGFBR2
# 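Note: KINOMEscan kinase panel screen.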
SMILES,%Inh [1] [%],%Inh [2] [%],%Inh [3] [%],%Inh [4] [%],%Inh [5] [%],%Inh [6] [%],%Inh [7] [%],%Inh [8] [%],%Inh [9] [%],%Inh [10] [%],%Inh [11] [%],%Inh [12] [%],%Inh [13] [%],%Inh [14] [%],%Inh [15] [%],%Inh [16] [%],%Inh [17] [%],%Inh [18] [%],%Inh [19] [%],%Inh [20] [%]
CC(C)(C)c1ccc(-n2cnc3c(N)ncnc32)cc1 [SKF-97263],14,29,0,31,0,0,11,11,0,0,0,10,6,0,8,15,12,0,0,6
COc1ccc(Nc2nccc(N3CCC(NC(=O)c4cccc(NC(C)=O)c4)C3)n2)cc1 (stereo not shown) [GSK1379732],9,18,61,0,11,2,0,0,15,18,10,0,0,0,0,0,0,26,4,0
Fc1cccc(COc2ccc(Nc3ncnc4nn5ccccc5c34)cc2Cl)c1 [GW689066],0,2,30,8,12,0,0,0,0,26,0,0,0,0,0,0,0,14,0,0
Cl.Fc1ccccc1COc1ccc(Nc2ncnc3ccc(-c4nnc(C(F)(F)F)o4)cc23)cc1Cl [GW424170],0,0,3,0,0,0,0,0,0,0,0,0,0,0,0,7,5,29,0,0
CCC(CC)(CC)n1cnc2c(N)ncnc21 [SKF-97620],22,14,20,22,2,0,0,4,0,11,8,6,48,2,22,15,35,0,52,0
OCCOCCn1ccc2ncnc(Nc3ccc(Oc4cccc(Cl)c4)c(Cl)c3)c21,0,0,0,0,0,0,0,0,0,26,0,0,0,0,0,7,0,0,7,0
COC(=O)c1cccc(NC(=O)NCCNc2ccnc(Nc3ccc(F)cc3)n2)c1 [GSK1379883],0,17,0,7,5,0,0,0,0,5,0,0,0,0,0,16,0,23,13,0
CC(C)N1CCC(n2cnc(-c3ccc(F)cc3)c2-c2ccnc(N)n2)CC1 [SB-223132],0,0,45,6,0,0,0,26,0,19,0,0,0,0,0,50,6,23,25,0
Nc1nc(-c2ccc3c(N)n[nH]c3c2)cc(N2CCC[C@@H](C(=O)Nc3ccccc3)C2)n1.O=C(O)C(F)(F)F.O=C(O)C(F)(F)F [GSK2288359],0,34,0,25,18,0,0,0,1,0,0,5,0,0,0,31,0,18,22,0
Nc1nc(-c2ccccn2)c(-c2ccnc3ccccc23)s1 [GW548057],0,0,58,0,19,1,0,0,7,2,0,20,0,0,0,12,8,0,,50
Cc1ccc(O)cc1Nc1cc(C(F)(F)F)nc2ccc(-c3ccncc3)cc12 [GW630823],0,7,0,0,28,24,0,0,0,8,0,0,0,5,0,5,92.1,6,5,0
CC(=O)Nc1n[nH]c2ncc(-c3ccccc3)cc12 [SB-548492],25,25,0,20,26,0,10,12,0,2,3,20,27,24,8,29,1,6,0,0
Cn1ccc2ncnc(Nc3ccc(Oc4cccc(Cl)c4)c(Cl)c3)c21,0,20,0,0,0,26,0,6,0,4,11,25,0,0,0,28,96.7,13,4,0
FC(F)(F)c1cc(Nc2nccc(-c3c(-c4ccc(Cl)cc4)nn4ncccc34)n2)ccc1Cl [GW829351],27,0,7,4,0,0,0,21,0,2,23,0,0,2,0,2,0,0,21,0
Nc1nc(-c2ccc3c(N)n[nH]c3c2)cc(N2CCCCC2)n1 [GSK2228768],0,45,0,0,5,0,0,0,0,8,0,0,0,0,0,23,2,0,0,0
FC(F)(F)c1ccc(-c2nn3ncccc3c2-c2ccnc(Nc3cccc(C(F)(F)F)c3)n2)cc1 [GW828205],30,0,36,8,14,5,0,0,0,20,23,0,0,32,0,51,7,3,0,0
Cn1ccc2ncnc(Oc3ccc(NC(=O)Nc4cccnc4)c(Cl)c3)c21,0,12,0,0,3,0,6,13,0,0,49,12,0,0,0,5,6,0,0,0
Nc1n[nH]c2nnc(-c3ccccc3)cc12 [SB-517389],0,20,0,1,0,0,0,0,13,5,0,0,0,0,3,6,11,27,0,0
O=c1cc(N2CCOCC2)nc2n(Cc3cccc(Cl)c3)ccn12 [GSK2296823],0,16,0,51,0,0,6,0,11,5,0,0,0,0,0,38,1,0,0,0
